A selection: hits, their analogues and other compounds. The true share with any hit is near 2.7%.
IP6K1 inhibitor = blocks human inositol hexakisphosphate kinase 1. IP6K1 kinase, ADP-Glo luminescence, 2 h; hits give low values. activity change, % (series mostly up to about 58 µM). 140,000 tested, 0.81% active; in the data active = activity change below about -25%; note: % is set by controls: 0 for no effect and ±100 for the full control effect
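ADP-Glo luminescence measures ADP made by human IP6K1 during a 2 h RT reaction with ATP/IP6 (mix at 1.3 mM/130 uM); top library doses 57.5 and 19.1 uM final.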
KDM5B inh = inhibitors of human KDM5B histone demethylase; Q9UGL1; KDM5B demethylase, FDH-coupled NADH fluorescence (FDH is formaldehyde dehydrogenase); Potency, µM (series often up to 57.7 µM), hits mostly inhibitors; 220,000 tested, 2.6% active; AID 1347165; active = well fitted inhibition curve with a large enough effect; inconclusive = small, poorly fitted or top-dose-only effect; inactive = no such curve, though single readings can be large or run the other way; note: potency is the fitted concentration of half-maximal effect; 0% is about no effect; nearly all actives have a fitted effect of over 70% in size
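Here, H3K4me3 peptide (12.5 µM in substrate mix) is demethylated by KDM5BΔAP, 200 nM final, after 10 min compound exposure. Formaldehyde product is coupled through FDH (0.25 U/mL in mix) to NADH fluorescence; 30-min ΔRFU feeds dose-response curves.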
* marks the source's active call; other numbers are inactive results; i = inactive; u = inconclusive; x = no result given.

SMILES	IP6K1 inhibitor	KDM5B inh
CNC(=O)CCn1ncc2cc(OCc3ccccc3-c3cccc(C)c3)ccc21	16	35µM*
O=C(Cn1c(=O)c2c(ncn2C2CCCC2)n(Cc2ccccc2)c1=O)Nc1ccccc1	x	i
O=C(C1CCCN(Cc2cccc(-c3ccc(F)cc3F)c2)C1)N1CCC(Cc2ccccc2)CC1 (stereo unspecified)	7	x
Cc1ccc(C(=O)N2CCC(Oc3ncccc3C(=O)N3CCCCC3)C2)cc1C (stereo unspecified)	1	28µM*
COc1cc(OC)c(C2=CCN(C(=O)COc3ccc(F)cc3)CC2)c(OC)c1	x	i
COc1ccc(-c2cc3c(=O)n(CCNC(=O)c4cc(F)cc(F)c4)ccn3n2)cc1	5	u
CCOc1c(Br)cc(/C=C/C(=O)c2ccc(C#N)cc2)cc1OC	x	i
Cc1cnc2c(S(=O)(=O)NCCN3CCOCC3)cccc2c1	x	i
CCC(C)NC(=O)N1CC(Oc2ccccc2-c2nc(-c3ccccc3)no2)C1 (stereo unspecified)	16	i
COc1ccc(CCNC(=O)c2cc3c(N4CCSCC4)nc(C)cn3n2)cc1OC	10	u
CCOC(=O)[C@@H]1CN(C(=O)NCc2ccccc2)[C@H]2c3cccc(F)c3O[C@@H]12	7	x
O=C(NCc1ccc(Cl)cc1)c1ccc2nnc(-c3ccoc3)n2c1	3	x
COc1ccccc1Nc1ccnc(N2CCC[C@H]2C(=O)NC2CCCCC2)n1	-7	x
CCCSc1n[nH]c2nc3c(c(=O)n12)C(C)(CC)Cc1ccccc1-3 (stereo unspecified)	x	i
Cc1nc(N2CCC(NC(=O)c3cccc4[nH]ccc34)CC2)cc(C(F)(F)F)n1	-15	28µM*
Cc1ccccc1C(=O)N1CCCC2(C1)Nc1cccnc1NC2=NC1CCCC1 (stereo unspecified)	10	16µM*
CC(C)N1CCN(C(=O)c2cc3c(=O)[nH]c(-c4ccccc4)cn3n2)CC1	-14	25µM*
CC(C)NC(=O)C1CCCN(Cc2cccc(-c3ccc(F)cc3F)c2)C1 (stereo unspecified)	14	x
Cc1nc(Nc2cnn(C3CCNCC3)c2)nc2c1N(C)C(=O)c1cc3ccccc3cc1N2C	10	x
CC(C)OCc1ccccc1CNS(=O)(=O)c1ccc(F)c(F)c1	x	i
O=C(CCNc1c(-c2cccc(F)c2)nc2cnccn12)NCc1ccccc1	9	25µM*
Cn1c2c(c3ccccc31)CN(C(=O)Nc1cccc(Br)c1)CC2	-1	u
CNC(=O)c1cc(C2CC2)nc2onc(C3CCN([S+](=O)([O-])c4cccs4)CC3)c12	-16	x
COCCNC(=O)c1cc(-c2ccccc2F)nc2c1cnn2C	-10	x
CN(C)c1nccnc1OC1CCN(C(=O)c2ccccn2)C1 (stereo unspecified)	23	u
SMILES	IP6K1 inhibitor	KDM5B inh
CCCNC(=O)C(C)(C)Oc1nn(Cc2ccccc2)c2ccc(COC)cc12	-8	32µM*
COc1cccc(-c2cn3cc(C(=O)NCCc4ccc(Cl)cc4)nc3s2)c1	2	x
O=C(NCc1ccc(F)cc1)c1ccc2nccn2c1	1	28µM*
Cc1ccc(C(=O)N2CCC(N3C(=O)c4c(c(C)nn4-c4ccccc4)C3C3CC3)C2)cc1 (stereo unspecified)	-10	x
C#CCNC(=O)c1nc(-c2cc(Cl)cc(Cl)c2)c2ccccn12	10	10µM*
CCCCNc1ncc(C(=O)O)c(C)n1	1	14µM*
Cn1ncc2c(C(=O)NCCc3ccc(Cl)cc3)cc(-c3ccc(Cl)cc3Cl)nc21	-16	71µM*
CC1=C(C(=O)OC(C)C)C(c2ccccc2F)N2C(CC(=O)N3CCCC3)=CSC2=N1 (stereo unspecified)	-6	u
CCCOCCNC(=O)c1c(C)noc1-c1cccs1	-9	25µM*
COc1cc(F)ccc1-c1nc(-c2c(C)noc2C)cc2cc(C)oc12	-2	u
O=C(N1CCC(Cc2noc(-c3ccc(F)cc3)n2)C1)C1(c2ccccc2)CC1 (stereo unspecified)	9	x
CC(C)c1noc(-c2cccn3c(CNC(=O)Cc4cccc(F)c4)nnc23)n1	6	u
CCSc1nc2c(c(=O)[nH]1)C(C(=O)Nc1cccc(Cl)c1)CC(=O)N2 (stereo unspecified)	x	i
Cc1ccsc1CNC(=O)Cc1ccc(Cl)c(Cl)c1	x	i
O=C1C(c2ccc(F)cc2)N(CCc2ccccc2Cl)C(=O)CN1C1CCCCC1 (stereo unspecified)	x	i
CCCCN(Cc1ccccc1)c1ccc(NS(=O)(=O)c2c(C)cc(C)cc2C)cc1C(=O)O	x	i
COc1ccccc1-c1ccc(C(=O)N2C[C@@H](N(C)C)[C@H](C(C)C)C2)cc1	-17	28µM*
CC(=O)N1CCC2(CC1)OC(=O)C(C)=C2C(=O)NCCN1CCOCC1	x	i
O=C1CCN(CC(O)COCc2ccco2)c2ccsc2CN1Cc1ccccc1 (stereo unspecified)	-8	x
c1cn(-c2ccc(Oc3nn[nH]n3)cc2)c(-c2cc3n(n2)CCNC3)n1	2	18µM*
Cc1c(Cl)cccc1NC(=O)NCc1c(-n2cccc2)sc2c1CCCC2	1	i
COc1ccc(F)cc1-c1ccc(CN2CCCCC2C(=O)NCc2cccc(F)c2)cc1 (stereo unspecified)	-8	x
Cc1cn2nc(C(=O)Nc3ccc4c(c3)OCCO4)cc2c(N2CCSCC2)n1	12	32µM*
O=C(c1ccc(C(F)(F)F)cc1)N1CCCC(C(=O)N2CCCC(c3nc4ncccc4[nH]3)C2)C1 (stereo unspecified)	10	x
Cc1cccc(C)c1-c1nnc2ccc(C(=O)NCc3ccc(Cl)cc3)cn12	13	x
SMILES	IP6K1 inhibitor	KDM5B inh
CCOc1ccc(NC(=O)c2ccc(C#Cc3ccccc3)cc2)cc1	x	i
COc1ccc2c(c1)CCN=C2C[C@H]1CN(C(=O)c2ccc(F)cc2)CC[C@H]1CC(=O)O	-4	u
O=C(O)CCn1ncc2cc(OC3CCN(C(=O)COc4ccccc4)CC3)ccc21	2	i
Cc1nc2scc(CC(=O)NCc3ccco3)n2c(=O)c1-c1cc(C)n(-c2cccc(F)c2)n1	6	u
O=C(Cc1cccs1)N1CCC2(CC1)N=C(c1ccc(Cl)cc1)NO2	-6	25µM*
O=C(Nc1ccc(Cl)cc1)c1nc2c(o1)CCN(Cc1ccc3c(c1)CCO3)CC2	6	32µM*
O=c1n(-c2cccc(Cl)c2)nc2n1CCN(Cc1ccccc1)C2	8	89µM*
Cc1ccc(C2=C(O)C(=O)N(c3ccc(F)cc3)C2c2ccc(C(=O)O)cc2)cc1 (stereo unspecified)	x	i
COc1ccccc1C(=O)NC1CCN(c2cc(-c3cccs3)[nH]n2)C1 (stereo unspecified)	5	16µM*
Cc1ccc(C(=O)N2CCC(OC3CCN(C)CC3)CC2)s1	11	i
O=Cc1ccc(-c2cncc(C(=O)O)c2)cc1	-18	100µM*
CCn1c(N2CCN(Cc3ccc(F)cc3)CC2)nc2c1c(=O)[nH]c(=O)n2C	x	i
COc1ccc(C2Cn3nnc(C(=O)N4CCN(C(=O)c5ccc(C)s5)CC4)c3CO2)cc1 (stereo unspecified)	-12	u
CC(C)Cc1ccc(C(C)NC(=O)c2ccc(CS(C)(=O)=O)cc2)cc1 (stereo unspecified)	x	i
O=C(c1ccc(Cl)s1)N1CCCC2(C1)Nc1cccnc1NC2=NC1CCCC1 (stereo unspecified)	0	28µM*
O=C(NC[C@H]1O[C@@H](CC(=O)N2CCN(c3ccccn3)CC2)[C@H](O)[C@@H]1O)NC1CCCCC1	9	25µM*
CN1CCOc2c(C(=O)NCCc3ccccc3)cc(N3CCOCC3)cc21	-11	u
COc1cccc(CC(=O)N2CC(Oc3ccc(-c4noc(-c5ccncc5)n4)cc3)C2)c1	13	u
CCOC(=O)c1cccc(NC(=O)N2CC[C@@H](CC(=O)NCCN(C)C)[C@@H](CC)C2)c1	4	i

Compound activity deposited in PubChem by National Center for Advancing Translational Sciences (NCATS).
